Hit rate of the full screen: of about 69,000 compounds, about 8,600 (12%) showed an effect of 50% or more. Only a selection was taken, and strong results are over-represented in it overall.

The test deals with Plasmodium berghei. Put plainly: Screen against P. berghei liver stage (PbLuc), transformed with Luciferase, at 10uM. It counts as functional, HepG2. Particulars: tested at 10 uM.
Take `COc1cccc(-c2cccc(CN3C[C@H]4CC[C@@H](C3)N(C)C4=O)c2)c1`: the INHIBITION is 61%. Next, `CCOC(C)c1noc(CN2CCN(Cc3ccno3)CC2)n1` (stereo unspecified): 33.4%. Under `Cn1ccnc1CNC(=O)CCc1cccc(F)c1` stands -0.35%; under `CC(C)[C@H]1CN(Cc2ccccc2C#N)C[C@@H]1NC(=O)C1CCOCC1`, 45.9%. Under `CN1C[C@H]2CC[C@@H](CC1=O)N2C(=O)c1ccc(-c2ccccc2)[nH]c1=O` stands -45%. On to `CCNC(=O)[C@@H]1C[C@H](N)CN1Cc1ccc(-c2cc[nH]n2)o1`, for which the INHIBITION turned out to be 61.9%. Consider `Cc1ccc(-c2nc(CN3CCCC(Cn4cncn4)C3)cs2)o1` (stereo unspecified), for which the INHIBITION was determined as -7.35%.

For `NCC(=O)N1CCCC(c2cncc(Nc3ncccn3)n2)C1` (stereo unspecified), the INHIBITION worked out at 51.7%. Next, `COCCN1C(=O)CC[C@@H]2[C@H]1CCN2C(=O)N(C)C`: -37.8%. Next, `CCn1nc(C(C)C)cc1C(=O)NCC1CCCN(c2ccccn2)C1` (stereo unspecified): 45%. Next, `CC(=O)N1CCCC(c2ccc3sc(N)nc3n2)C1` (stereo unspecified): 26.3%; `CCS(=O)(=O)N1C[C@@H](OCc2cccnc2)[C@H]2OCCC[C@H]21`: 44.9%. For `CC(Nc1nc(-c2ccncc2)nc2c1CCNC2)c1ccccc1` (stereo unspecified), the INHIBITION is reported as 46.3%. Under `Cc1nnc2n1CCN(C(C(=O)NC(C)C)c1ccccc1)C2` (stereo unspecified) stands 15.2%; under `COc1ccc(C(=O)CCC(=O)NCc2c(C)noc2C)cc1F`, 64.1%; under `CN(Cc1ccco1)C[C@H]1OC[C@@H]2CN(c3ncc(F)cn3)CC[C@@H]21`, 58.3%. Next, `CCc1ncc(-c2nccn2-c2cccc(CC(=O)O)c2)cn1`: 16.3%; `O=C(CN1CCCC(Cn2cncn2)C1)Nc1cccnc1` (stereo unspecified): -43.9%; `Cc1noc(C(C)C)c1C(=O)NCc1cccc(N(C)C)c1`: 6.14%. As for `Clc1cccc(N[C@H]2CCCN[C@H]2Cc2ccccc2)c1`, the INHIBITION came out at 91.6%.

As to `Cc1noc(C)c1CN1C[C@H](OCC2CC2)[C@H]2OCCC[C@H]21`, the INHIBITION is on record as -1.64%. Take `O=C(NCCn1ccc(-c2ccncc2)n1)c1ccncc1`: the INHIBITION was determined as 26.4%. On to `CC(C(=O)Nc1ccc(Cl)cn1)N1CCc2nn(C)c(=O)cc2C1` (stereo unspecified), for which the INHIBITION is reported as 6.23%. Under `CN(C)C[C@H]1C[C@@H]2CN(C(=O)c3ccco3)C[C@@H]2O1` stands 42.3%. Next, `O=C1[C@H]2CN(Cc3ccccn3)C[C@H]2CN1c1ccsc1`: 56.7%; `O=C(NCCN1CCCCC1)c1ccn(-c2ccc(F)cc2)n1`: -2.53%; `COc1cc(N2CCC3(CCCN3Cc3ccn(C)n3)CC2)ncn1`: 21.7%. Under `CCNC(=O)NC(=O)C(C)N(C)CCOc1ccccc1C` (stereo unspecified) stands 73.3%.

Take `Cc1cnn(CC2CCCN2C(=O)c2cccc3[nH]ncc23)c1` (stereo unspecified): the INHIBITION is 24.5%. Next, `CCc1nc(C#N)c(N2CCC(c3nc(-c4ccccc4)no3)CC2)o1`: 34.6%; `CC(CNC(=O)Nc1cn[nH]c1)N1CCCC1` (stereo unspecified): -21.9%. Next, `Cc1nnc2n1CCN(Cc1ncc(-c3ccc(F)cc3)o1)C2`: 46.1%. In the case of `Fc1cnc(N2CCCC3(CN(Cc4ccccc4)CCO3)C2)nc1` (stereo unspecified), the INHIBITION amounted to -15.3%. Under `Cc1nc(C)c(C)c(N2C[C@@H](CN3CCCN(C)CC3)[C@@H](CO)C2)n1` stands 15.5%. Take `CCn1nnnc1-c1cccc(NC(N)=O)c1`: the INHIBITION is recorded as 8.18%. Next, `CCOCC(=O)N1CCC(C(O)c2ccc(F)cc2)CC1` (stereo unspecified): -6.99%. Next, `COCCN1CCC(CNC(=O)c2cc(C)cc(C)c2)C1` (stereo unspecified): 58.3%; `c1cncc(C2COC3(CCN(CC4CC4)CC3)C2)c1` (stereo unspecified): -18.2%. Next, `Cc1ncc(CN2CCOC(c3ccc(-c4ccccc4F)cn3)C2)s1` (stereo unspecified): 95.3%.

For `CCC[C@H]1CN(C(=O)CCn2ccccc2=O)C[C@@H]1NS(C)(=O)=O`, the INHIBITION is reported as -7.98%.

Regarding `CNC(=O)CC1CC2(CCN(CC3CC3)CC2)Oc2ccccc21` (stereo unspecified), the INHIBITION is on record as 44.5%. Next, `O=S(=O)(C1CC1)N1CCc2ncnc(-c3ccncc3)c2CC1`: 12.1%. Under `Cc1cn(Cc2ccc(F)cc2)nc1N` stands -46.4%. Next, `COCCC(=O)Nc1nccn1Cc1ccc(Br)cc1`: 23.9%; `CN(C)c1ncnc2c1CCN(Cc1nccs1)CC2`: -12.1%.

`CC(=O)N1CCCC2(CCN(c3nncs3)C2)C1` (stereo unspecified): the INHIBITION was 7.7%.

As to `Cc1cccc2c1ccn2CCC(=O)O`, the INHIBITION is listed as 17.6%. In the case of `CCOCc1cnc2n1CCN(C(=O)c1ccoc1C)C2C` (stereo unspecified), the INHIBITION turned out to be 48.4%.

For the compound `CC(C)CNC(=O)c1cc(C2CC2)nc2c1c(C1CCCN1)nn2C` (stereo unspecified), the INHIBITION turned out to be 30%. With `CN(CC1CCCCO1)c1ncnc2cc(F)ccc12` (stereo unspecified), the INHIBITION was found to be 4.68%. Next, `Cc1ccc(NC2(C(=O)NCCCc3c(C)n[nH]c3C)CCCC2)cc1`: -40.9%.

Take `Cc1ccccc1C(=O)N1CCC2(CCCN2CCN(C)C)CC1`: the INHIBITION is -35.6%. As for `CN(C)S(=O)(=O)N1C[C@H]2CC[C@@H](C1)N(Cc1ccc3[nH]ccc3c1)C2`, the INHIBITION was 31.6%. Under `O=S(=O)(c1ccccc1)N1C2CCC(O)(CC2)C1CN1CCOCC1` (stereo unspecified) stands 23.7%; under `O=C(c1ccccc1)N1CCC[C@]2(C[C@@H](OCc3ccncc3)CO2)C1`, -13.7%. On to `COc1cccc(-c2cccc(N3CCC(N[C@@H]4CCOC4)CC3)c2)c1`, for which the INHIBITION amounted to 53.7%. For `Cc1c(C(=O)NCC(C)C)nnn1-c1cccc2c1CCN(CCO)C2`, the INHIBITION is on record as 45.7%. Next, `Cc1nc(C)c(C(C)NCc2cnc(N3CCOCC3)nc2)s1` (stereo unspecified): 43.5%. Under `O=S(=O)(N1CCCCCC1)N1CCN(Cc2ccc(F)cc2Br)CC1` stands 71.2%; under `Fc1cc(F)cc(CN2CCC(c3cc4ncccc4cn3)CC2)c1`, 32.3%. In the case of `CN(C)CC(=O)N1CC2(CCN(Cc3ccccc3)C2)C1`, the INHIBITION is -2.35%. For the compound `CC(C(N)=O)N1CCN(c2ncc(Br)cn2)CC1` (stereo unspecified), the INHIBITION was 21.8%. Next, `N#Cc1ccc(CNCCn2cccn2)c(F)c1`: 20.74%. Under `CC(C)=CCN1CCN(Cc2cc(C)c(O)c(C)c2)CC1CCO` (stereo unspecified) stands 51.3%. In the case of `CC(C)CNC(=O)c1[nH]nc(C2CC2)c1Br`, the INHIBITION was -7.46%.

For the compound `CN1CCCC1CNC(=O)CCOc1ccc(Cl)cc1` (stereo unspecified), the INHIBITION is listed as -11.98%.
